Rows were chosen to be rich in hits. Some 0.27% of all compounds tested hit in one or more screens of this group.
TRPV1 agonist = agonists of human vanilloid receptor 1 (TRPV1); Q8NER1; TRPV1-expressing cells, Fluo-8 calcium influx, agonist mode; activation, % at 8.33 µM; actives 0.19% (n = 320,000); in the data active = activation above about 80%; inconclusive = between about 30% and that limit; note: 0% is about no effect
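Cells expressing TRPV1 were dye-loaded with Fluo-8 and read kinetically: 10 s baseline, 3 min after compound (agonist portion), then 2 min after EC20 capsaicin (allosteric enhancer portion). Calcium-bound dye fluorescence at 480/520 nm.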
TRPML1 agonist = human mucolipin-1 channel agonism. Q9GZU1. TRPML1-expressing cells, Ca2+ dye fluorescence, FDSS. activation, % (no concentration beside the values). actives 0.12% (n = 410,000). AID 624414; in the data active = activation above about 50%; inconclusive = mostly about 30% to 49%; note: 0% is about no effect
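Cells: TRPML1-DL, 1X Tet inducer, ~16 h at 37 degrees C/5% CO2. Dye: ABD Ca8 no-wash + quencher, 45-90 min RT. Read: 10 s baseline, compound add, 110 s agonist phase; 54-4 EC80 (4uM final), 110 s antagonist phase.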
TRPML1 blocker = inhibitors of human TRPML1 channel; TRPML1-inducible cells, Ca2+ dye fluorescence, FDSS; hits give low values; inhibition of EC80 agonist-evoked calcium signal; actives 0.02% (n = 390,000); Q9GZU1; AID 624415; activity change, negative = inhibition, % (no concentration beside the values); in the data active = activity change below about -50%; inconclusive = between about -30% and that limit;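 note: stimulus is agonist 54-4 at its EC80 concentration; % is set by controls: 0 for no effect and ±100 for the full control effect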
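TRPML1-DL cells, Tet-induced overnight (~16 h, 37 °C) at 1,500 cells/well, were loaded with Ca8 no-wash dye plus quencher for 45-90 min at room temperature. Compounds were pinned during FDSS kinetic reading; agonist 54-4 at EC80 (4 uM final) then added.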
TRPV1 PAM = potentiators of human vanilloid receptor 1 (TRPV1); Q8NER1; TRPV1-expressing cells, Fluo-8 calcium influx, capsaicin EC20 potentiation; potentiation, % at 8.33 µM; actives 0.02% (n = 320,000); in the data active = potentiation above about 80%; inconclusive = between about 30% and that limit; note: 0% is about no effect
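Cells expressing TRPV1 were dye-loaded with Fluo-8 and read kinetically: 10 s baseline, 3 min after compound (agonist portion), then 2 min after EC20 capsaicin (allosteric enhancer portion). Calcium-bound dye fluorescence at 480/520 nm.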
Starred values were filed as active, the others as inactive; ? = inconclusive; nt = no result shown.

SMILES | TRPV1 agonist | TRPML1 agonist | TRPML1 blocker | TRPV1 PAM
CCc1nc(Nc2ccc3c(c2)OCO3)c2oc3ccccc3c2n1 | ? | 4 | 16 | 2
O=C(Cc1ccccc1F)Nc1nc(-c2ccc(F)c(F)c2)cs1 | ? | 1 | -1 | -10
COc1ccc(-c2oc(NC(=O)CSc3nncn3C)c(C#N)c2-c2ccc(OC)cc2)cc1 | 3 | 2 | -22 | 1
CC(C)(C)c1ccc(C(=O)Nc2cccnc2)cc1 | 94* | 0 | -8 | 7
Cc1nc2ccccc2c(=O)n1NC(=O)C1CCC(C(C)(C)C)CC1 (centres undefined) | 82* | 0 | -10 | 3
Cc1cc(=O)oc2c3c(cc(OCC(=O)NCc4ccncc4)c12)OC(C)(C)CC3 | ? | 0 | 14 | -27
Cc1ccc(C(=O)NCCc2ccncc2)cc1 | 10 | 0 | 4 | -8
CC(C)(C)c1cc(C(=O)NNC(=O)c2ccc(Cl)cc2)no1 | 82* | 0 | -6 | -26
Cc1c(C)c2c(OCC(=O)NCc3ccncc3)cc3c(c2oc1=O)CCC(C)(C)O3 | 80* | nt | nt | -19
COC(=O)c1cc(NC(=S)NCc2ccc(Cl)cc2)cc(C(=O)OC)c1 | ? | 2 | -11 | -15
CC(C)Cc1nn2c(=O)cc(COC(=O)c3ccccc3NC(=O)c3ccccc3)nc2s1 | nt | 0 | -56* | nt
COc1ccc(C2CC(C(F)(F)F)n3nc(C(=O)NCCCn4ccnc4)cc3N2)cc1OC (centres undefined) | 2 | 0 | 4 | -8
Cc1[nH]c2ccccc2c1/C=N/NC(=S)NCc1ccccc1 | 5 | 0 | 12 | 0
Cc1ccc(C(C)C)c(OCC(=O)NCC2(N3CCOCC3)CCCCC2)c1 | nt | 76* | -20 | nt
O=C(O)c1ccccc1-c1c2cc(I)c(=O)c(I)c-2oc2c(I)c(O)c(I)cc12 | nt | 177* | -90* | nt
O=C(c1cnn2c(C(F)F)cc(-c3ccccc3)nc12)N1CCc2ccccc2C1 | -4 | 58* | -3 | 0
CN1CCc2c(sc(NC(=O)CSc3ccccc3)c2-c2nc3ccccc3s2)C1 | ? | 59* | -12 | 10
O=C(N/N=C/C=C\c1ccccc1)c1cnccn1 | 19 | 0 | 12 | -20
Cc1cc(OCc2cc(C(=O)N(C)C3CCOC3)no2)cc(C)c1Cl (centres undefined) | 83* | 3 | 0 | 9
CCN1C(=S)SC(=O)C1=C1C=C(C)OC(C)=C1 | nt | 1 | -20 | nt
O=C(Nc1cccnc1)c1ccc(C(=O)Nc2cccnc2)cc1 | -3 | 0 | -14 | 3
COc1ccc(CNC(=S)NCc2ccc(Cl)cc2)cc1OC | 97* | 0 | -28 | 5
CCn1cc(C(=O)NCCc2ccccc2)c(=O)c2cc(S(=O)(=O)N3CCCC3)ccc21 | 96* | 1 | 19 | 0
Cc1ccc(NC(=O)c2ccc(S(=O)(=O)N3CCCC3)cc2)cc1 | nt | 2 | -4 | nt
Cc1ccccc1NS(=O)(=O)c1ccc(C(=O)N2CCCCCCC2)cc1 | 12 | 4 | 2 | -11
SMILES | TRPV1 agonist | TRPML1 agonist | TRPML1 blocker | TRPV1 PAM
Cc1cc(S(=O)(=O)Cc2noc(-c3c(C)noc3C)n2)c(C)cc1Cl | 1 | 120* | -14 | 11
Cc1cc(C(=O)N/N=C/c2cccc([N+](=O)[O-])c2)c(C)n1-c1ccccc1 | 89* | 2 | 7 | 6
CCN(CC)c1ccc(NC(=O)c2cnccn2)cc1S(=O)(=O)Nc1ccc(OC)cc1 | 85* | 0 | 29 | 20
Cc1cccc(-c2noc(CCCC(=O)Nc3ccc(C(N)=O)cc3)n2)c1 | 22 | 1 | 20 | -18
CCc1c(C)nc(SCC(=O)CC(=O)OC(C)C)c(C#N)c1C | 17 | 51* | 2 | -4
O=C(c1ccco1)N1CCN(C23CC4CC(CC(C4)C2)C3)CC1 | 19 | -1 | 3 | -21
COc1ccc(NC(=O)C2CCCN(c3nccc(C)n3)C2)cc1 (centres undefined) | 94* | -1 | -3 | 22
N#Cc1ccc(S(=O)(=O)N2CCCN(c3ccc(C(F)(F)F)cn3)CC2)cc1 | 81* | 1 | 18 | -25
CC(C)c1ccc(/C=C2\SC(N3CCOCC3)=NC2=O)cc1 | ? | -1 | 25 | 3
CN([C@@H](C(=O)OC(C)(C)C)c1ccccc1)S(=O)(=O)c1cccc(S(=O)(=O)N(C)[C@@H](C(=O)OC(C)(C)C)c2ccccc2)c1 | -1 | 71* | -19 | 10
COc1ccc(C(=O)C2CCCN(C(=O)CCc3ccccn3)C2)c(C)c1 (centres undefined) | 5 | 2 | -2 | -24
O=C(Nc1nc2ccccc2[nH]1)c1cccc(S(=O)(=O)N2CCOCC2)c1 | 80* | 0 | 16 | -26
O=C(CN1C(=O)NC2(CCCCCC2)C1=O)c1ccc(Cl)s1 | 2 | -1 | 2 | -11
Cc1cccc(-n2c(C)cc(/C=C3\C(=N)N4N=C(CC(C)C)SC4=NC3=O)c2C)c1 | 0 | 1 | 39 | -3
Cc1nnc(N2CCC(C(=O)NCCc3ccccc3Cl)CC2)c2nn(-c3ccccc3)c(C)c12 | nt | 2 | 64 | nt
O=[N+]([O-])c1cc([N+](=O)[O-])c(Oc2c(F)ccc(F)c2F)cc1NN1CCCCC1 | 80* | -1 | 18 | 8
O=C(O)c1cc(-n2c(/C=C\c3ccc(F)cc3)nc3ccccc3c2=O)ccc1Cl | nt | 0 | 6 | nt
CN(C)c1ccc(N=Cc2nc(-c3ccccc3)oc2OC(=O)c2cccc(Cl)c2)cc1 | 80* | 3 | 9 | -11
O=C(Cc1ccccc1)Nc1ccc(N2CCCC2)cc1 | 0 | 0 | -13 | -2
O=C(CCCn1nnc2ccccc2c1=O)N[C@H](C(=O)O)c1ccccc1 | -2 | 0 | -54* | 5
CCC(=O)NC(O)C(=O)c1ccc(C)cc1 (centres undefined) | 1 | 0 | -9 | -18
COc1ccccc1-c1cc(C(=O)N2CCN(S(=O)(=O)c3ccc(C)cc3)CC2)[nH]n1 | 1 | 1 | 33 | ?
N#Cc1ccc(/C=C\c2nccc3c2[nH]c2ccccc23)cc1 | 90* | 4 | -7 | -2
COc1ccc(C(=O)NC(=S)NNC(=O)c2cccc(C)c2)cc1 | nt | 19 | 4 | nt
CCCCCn1c(=O)c(C(=O)c2ccccc2)nc2ccccc21 | ? | 2 | 16 | -17
SMILES | TRPV1 agonist | TRPML1 agonist | TRPML1 blocker | TRPV1 PAM
CC(C)(C)c1ccc(NC(=O)c2ccsc2)cc1 | 83* | 0 | 3 | 6
CCCCCNC(=O)c1c[nH]c2ccc(S(=O)(=O)N3CCC(C)CC3)cc2c1=O | nt | 1 | -50* | nt
O=C(Cn1cnc2c(cnn2-c2ccc(F)cc2)c1=O)N1CCN(c2ccccc2)CC1 | 2 | 2 | 12 | -3
CC(=O)Nc1ccc(NC(=O)N2CCOCC2)cc1 | nt | -1 | -2 | nt
O=C(NCc1nc2ccccc2[nH]1)c1cccc(S(=O)(=O)N2CCOCC2)c1 | 5 | 0 | 8 | 30
O=C(Nc1ccccc1)c1ccc(NC2CCCCC2)c(S(=O)(=O)N2CCOCC2)c1 | 86* | 0 | 6 | 15
COc1ccc(/C=C2/SC(=S)N(Cc3ccccc3)C2=O)cc1O | -4 | nt | nt | 13
COc1cccc(N2CCN(c3ncnc4c3c(-c3ccccc3)cn4-c3cccc(C(F)(F)F)c3)CC2)c1 | nt | 53* | -18 | nt
